# Bioassay records: PubChem, National Center for Advancing Translational Sciences (NCATS)
# Gal4-VP16 FLuc = VP16 counterscreen qHTS for inhibitors of ROR gamma transcriptional activity; Drosophila S2 Gal4-VP16 UAS-luciferase, luminescence, 20 h; Potency, µM (highest dose often 53.6 µM), for the others: at the highest dose activity, negative = inhibition, actives largely listed as inhibitors; hit rate 3.5% among 310,000; AID 2546, 2010;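 further: Gal4-VP16 expression switched on by copper sulfate through the metallothionein promoter; on the % scale 0 is the no-effect control and ±100 the full control effect; nearly all actives have a fitted effect of over 50% in size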
# SW480 rerep = A quantitative high throughput screen for small molecules that induce DNA re-replication in SW480 colon adenocarcinoma cells; SW480 DNA re-replication, Hoechst DNA content imaging, 48 h; AID 624297, 2012; hit rate 1.8% among 340,000; Potency, µM (top dose mostly 46.1 µM), inactives show at the highest dose re-replication activation, usual class: activators; further: % of control where 0% means no effect; nearly all actives have a fitted effect of over 55% in size
#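 Per well, 250 cells were exposed to pinned compound for 48 hr. Nuclear DNA was visualised with Hoechst (40 min, 37 C) and total object intensity recorded by fluorescence scanning.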
# MCF10A rereplic = A quantitative high throughput screen for small molecules that induce DNA re-replication in MCF 10a normal breast cells. MCF 10A DNA re-replication, Hoechst nuclear intensity, 48 h. Potency, µM (doses to about 46.1 µM), for inactives: at the highest dose activity, positive = re-replication, most hits filed as activators. hit rate 2.9% among 350,000. AID 624296, 2012; further: % of control where 0% means no effect; nearly all actives have a fitted effect of over 50% in size
# RORgamma inh = qHTS for inhibitors of ROR gamma transcriptional activity. hit rate 5.4% among 310,000. Nuclear receptor ROR-gamma (Mus musculus), P51450. Drosophila S2 Gal4-RORgamma UAS-luciferase reporter, 20 h. Potency, µM (series often up to 53.6 µM), for the others: at the top dose activity change, negative = inhibition, most hits filed as inhibitors; further: on the % scale 0 is the no-effect control and ±100 the full control effect; nearly all actives have a fitted effect of over 60% in size
# Target sequence (P51450 whole entry, looked up, the tested form may be a part): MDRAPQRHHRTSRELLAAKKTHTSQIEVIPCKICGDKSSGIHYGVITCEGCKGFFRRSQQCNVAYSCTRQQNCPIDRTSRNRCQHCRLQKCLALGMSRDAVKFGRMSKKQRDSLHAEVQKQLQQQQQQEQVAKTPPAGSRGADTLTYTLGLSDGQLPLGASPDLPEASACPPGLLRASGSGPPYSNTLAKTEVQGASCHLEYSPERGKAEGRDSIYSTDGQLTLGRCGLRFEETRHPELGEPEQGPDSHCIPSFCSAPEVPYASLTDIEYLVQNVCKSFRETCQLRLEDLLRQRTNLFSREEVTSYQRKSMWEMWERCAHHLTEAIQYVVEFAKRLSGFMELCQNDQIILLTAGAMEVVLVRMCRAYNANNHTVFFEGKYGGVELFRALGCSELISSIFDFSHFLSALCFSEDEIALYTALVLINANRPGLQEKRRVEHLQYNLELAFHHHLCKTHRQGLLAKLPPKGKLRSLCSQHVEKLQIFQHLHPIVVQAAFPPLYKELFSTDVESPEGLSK
#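 Stable Schneider cell line, Gal4 DNA-binding domain fused to ROR gamma, UAS-luciferase. Cmpd 1 hr RT → CuSO4 700 uM final → 20 hr RT → luciferase reagent 10 min → luminescence.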
# ELG1 repair inh = qHTS screen for small molecules that inhibit ELG1-dependent DNA repair in human embryonic kidney (HEK293T) cells expressing luciferase-tagged ELG1 | HEK293T ELG1-luciferase reporter, luminescence, 16 h; DNA damage induced by 5-fluorouridine | hit rate 2.3% among 330,000 | Potency, µM (doses to about 46.1 µM), for the others: top-dose activity change, negative = inhibition, hits mostly inhibitors; further: on the % scale 0 is the no-effect control and ±100 the full control effect; nearly all actives have a fitted effect of over 55% in size
#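 HEK293T cells expressing luciferase-tagged ELG1 (2,000/well) received 5-Fluorouridine plus compound or DMSO for 16 hr at 37 °C. Luciferase was read by ONE-Glo luminescence after 30 min at room temperature.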
# The depositor's hits bear a star; ? = inconclusive; / = no result given; [ ] = remark or other dose. This is a sample that favours compounds with a hit; in the whole collection about 10% have one here. The call rests on the fitted dose curve; in most records, active means well fitted curve in the direction sought with a large enough effect; inconclusive means small, poorly fitted or top-dose-only effect, or another doubt; inactive means no such curve, though single readings can be large; an effect the other way counts as inactive or inconclusive. Potency means the concentration at half of the fitted maximal effect.
SMILES,Gal4-VP16 FLuc,SW480 rerep,MCF10A rereplic,RORgamma inh,ELG1 repair inh
CCCCNC(=S)NNC(=O)c1cc(-c2ccncc2)nc2ccccc12,-18.7%,0.4%,1.8%,11.2µM*,0.3%
O=C(c1ccco1)N1CCc2[nH]nc(-c3ccccc3)c2C1,-11.0%,3.2%,-7.4%,18.6%,?
CC1(C)Cc2c(sc3nc(-c4ccccc4)n(N)c(=O)c23)CO1,-2.0%,-5.1%,?,-15.2%,1.8%
S=c1[nH]nc(-c2ccco2)n1/N=C/C(Cl)=C/c1ccccc1,11.2µM*,?,7.31µM*,3.98µM*,?
Cc1ccc(S(=O)(=O)N2CCOC2CNC(=O)C(=O)NCCN2CCOCC2)cc1 (stereo unspecified),0.8%,-2.3%,6.7%,-14.2%,9.2%
CNC(=O)NC1CCCc2ccccc21 (stereo unspecified),0.9%,0.7%,0.3%,?,?
CCCCn1c(N)c(N(CC(C)C)C(=O)CN(C)S(=O)(=O)c2ccc(NC(C)=O)cc2)c(=O)[nH]c1=O,/,-8.1%,-4.2%,/,24.0%
Cn1c(=O)n(C)c2cc([N+](=O)[O-])c(N3CCN(CCO)CC3)cc21,-9.3%,3.0%,0.2%,-16.9%,14.9%
CS(=O)(=O)NNC(=O)c1csc(Cc2c(Cl)sc3ccc(Cl)cc23)n1,3.1%,14.8%,?,13.0%,3.6%
Cc1ccc(-c2nn(-c3cccc(F)c3)cc2CN(Cc2nccn2C)C(C)C)o1,?,-101.4%,58.6%,5.62µM*,?
O=C(O)CSc1nc(-c2ccc(Cl)cc2)nc2c1oc1ccccc12,-3.4%,164.9%,23.1µM*,27.4%,-13.6%
Cc1ccc(N2CC(C(=O)N3CCN(c4ccccn4)CC3)CC2=O)cc1 (stereo unspecified),/,-7.5%,-1.5%,/,/
Cc1cccnc1NC(=S)NCc1ccco1,?,-1.5%,-17.7%,2µM*,4.1%
CN(Cc1ccc(OC(F)F)cc1)C(=O)/C=C/c1ccc(S(=O)(=O)N2CCOCC2)cc1,/,-5.8%,11.3%,/,16.4µM*
Cc1ccc(-c2cc(C(=O)O)c3cc(Br)ccc3n2)o1,2.8%,-5.1%,?,-2.9%,8.9%
CCc1ccc(OC)c(S(=O)(=O)Nc2ccc(Cc3ccncc3)cc2)c1,2.24µM*,?,?,?,-28.4%
NCCCCCc1nnc(SCC(=O)Nc2cccc(Cl)c2)o1,-6.5%,5.7%,?,-0.8%,-9.0%
Cc1ccc(NC(=S)NC(C)CCc2ccccc2)cc1C (stereo unspecified),6.31µM*,18.5%,?,3.98µM*,-6.3%
N#Cc1c(C(F)(F)F)cc(-c2ccc(Cl)c(Cl)c2)nc1SCCN1CCOCC1,-2.9%,16.5%,4.11µM*,-11.8%,-3.0%
Cc1cc[n+](CC2OCc3ccccc3CO2)cc1,-5.0%,-9.2%,-4.7%,?,-10.7%
COC(=O)[C@@]12CCCCN1[C@H](c1ccc(-c3ccc(F)cc3)c(OC)c1)[C@H]1C(=O)N(C)C(=O)[C@H]12,/,-15.2%,5.5%,/,13µM*
CCCCn1ccnc1C(=O)c1cccc(S(=O)(=O)N2CC(C)CC(C)C2)c1 (stereo unspecified),?,?,28.6%,?,20.6µM*
COC(=O)c1ccc(NC(=O)CSC2=NC(=O)C(c3ccccc3)C(=O)N2)cc1 (stereo unspecified),-5.1%,-5.4%,-2.8%,-1.7%,13.0%
O=C(CN1C(=O)/C(=C/c2ccc(C(F)(F)F)cc2)Sc2ccccc21)NCCCN1CCOCC1,?,?,20.6µM*,?,?
CCN(CC)S(=O)(=O)c1cccc(S(=O)(=O)N2CCCCC2)c1,-4.0%,7.1%,-0.9%,21.1%,-2.6%
SMILES,Gal4-VP16 FLuc,SW480 rerep,MCF10A rereplic,RORgamma inh,ELG1 repair inh
COc1ccc(C(=O)Nc2cccc(NC(=O)c3cccs3)c2)cc1OC,-2.4%,2.1%,?,8.4%,14.6µM*
Fc1ccc2[nH]c3c(NCc4ccccc4)ncnc3c2c1,5.62µM*,-0.5%,?,?,?
CC1C2CC(C/C2=N/NC(=O)c2cccs2)C1(C)C (stereo unspecified),2µM*,-3.5%,23.3%,?,?
CNC(=S)N/N=C/c1c(C)nn(-c2ccc(F)cc2)c1Cl,7.08µM*,?,2.7%,2.82µM*,29.6%
O=C(Cc1ccc(-n2c(=O)c3ccccc3n(Cc3ccccc3Cl)c2=O)cc1)NCC1CCCO1 (stereo unspecified),-27.0%,-3.5%,28.5%,3.6%,9.2µM*
COc1ccc(OC)c(NC(=O)Cc2csc(NC(=O)Nc3ccccc3OC)n2)c1,/,1.0%,?,/,?
COC(=O)c1ccc(Oc2cc(C)nc(SC)n2)cc1,-1.4%,19.0%,3.66µM*,-27.1%,?
C=CCN(CC=C)Cc1nc(N)nc(Nc2ccccc2C)n1,-8.3%,17.7%,1.1%,12.6µM*,-15.6%
CCS(=O)(=O)Nc1ccc(-c2cc(-c3ccccc3)c3cc(C)ccc3n2)cc1,-3.7%,?,14.6µM*,?,?
O=C(N/N=C/c1ccc(F)cc1)c1sccc1OCc1ccc(F)cc1,22.0%,9.2µM*,7.31µM*,-3.7%,12.8%
O=C(c1ccco1)N1CCN(S(=O)(=O)c2c(Cl)cccc2Cl)CC1,-11.6%,?,4.3%,-15.7%[1.91 µM],-6.6%
O=C(CCc1nnc(COc2ccccc2)o1)NC1(c2ccccc2)CC1,-6.0%,-2.8%,0.9%,-10.0%,1.5%
CC(C)(Cc1ccc(O)cc1)NC(=O)CC(=O)N/N=C/c1ccc([N+](=O)[O-])cc1,6.7%[10 µM],-14.2%,-0.8%,28.6%,?
CCOc1cc(/C=N/NC(=O)c2ccc(CN3CCOCC3)cc2)ccc1OCc1ccccc1,-4.8%,-2.1%,7.7%,21.8%[10 µM],18.4µM*
NC(=O)c1ccc(/C=N/O)nc1,-2.8%,-6.7%,15.0%,0.5%,11.8%
COc1ccccc1/C=C/c1nc(S(=O)(=O)c2ccccc2)c(N(C)C)o1,?,?,20.6µM*,11.4%,-7.4%
CC(NCCOc1ccccc1F)C(=O)Nc1ccc(S(N)(=O)=O)cc1 (stereo unspecified),-0.8%,1.8%,10.3%,11.3%,17.3%
CCS(=O)(=O)N1Cc2ccccc2CC1C(=O)Nc1nnc(SCc2c(Cl)cccc2Cl)s1 (stereo unspecified),6.31µM*,5.5%,21.5%,5.01µM*,13.1%
COc1ccc(NC(=S)NCC2CCCO2)c(OC)c1 (stereo unspecified),0.5%,-1.2%,1.0%,-39.4%,12.6%
S=c1[nH]nc(C2CCCCC2)n1/N=C/C(Cl)=C\c1ccccc1,5.62µM*,/,?,2µM*,-13.7%
C=CCn1c(NCCO)nc2sc3c(c2c1=O)CCC3,4.9%,-5.4%,3.0%,4.8%,-3.0%
CC1CC(C)CN(C(=O)/C(=C\c2ccccc2)c2ccccc2)C1 (stereo unspecified),-7.6%,-23.0%,20.6µM*,-1.6%[10 µM],17.0%
Cc1[nH]n2c(=O)c3c(nc2c1-c1ccccc1)CCCC3,?,-1.2%,0.2%,11.2µM*,?
